These results are taken from PubChem BioAssay.

Calls of active or inactive are those of the source. Unless noted, the rule behind the calls is not given here.

The subject of test [1] is Wnt5a (protein binding on small-molecule microarray). Kind of test: small molecules binding Wnt5a protein – biophysical, small-molecule microarray, 635/667 nm fluorescence, primary screen (AID 1142).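 Note: fluorescence read at 667 nm with signal to noise per printed feature.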 As to conditions: 635 nm fluorescence, higher = more signal.
Test [2] can be described thus: ATP-based viability of Huh7 replicon cells – cell-based, CellTiter-Glo luminescence, basal, 48 h, cytotoxicity control for HCV replication inhibitor project, primary screen (AID 1143).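 Note: Huh7 hepatoma cells carrying a hepatitis C replication reporter with no stimulus; test concentration not given here.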 As to conditions: higher = more signal, called active from +8 up or from −8 down.
The nature of test [3]: Pseudomonas biofilm growth suppression – PAO1 strain, BacTiter-Glo luminescence, LB-PBS, primary screen (AID 1144). The note with it: P. aeruginosa PAO1 biofilm, 12 h, higher = more signal.
Test [4] can be described thus: basal CRE-LacZ reporter activity in PC12 – cell-based, unstimulated, primary screen (AID 1145). The note with it: no forskolin, luminescence, 4.5 h, higher = more signal, called active from +8 up or from −8 down.
Test [5] in a line: forskolin-driven CRE-LacZ activity in PC12 – cell-based, CRE-LacZ reporter, forskolin-stimulated, primary screen (AID 1146).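 Note: PC12 cells with 6xCRE LacZ reporter stimulated by forskolin 10 µM; beta-galactosidase reporter signal reflecting CREB driven transcription.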 The note with it: luminescence, 4.5 h, higher = more signal, called active from +8 up or from −8 down.
For test [6], the target named is Streptavidin (Streptomyces avidinii) (UniProt P22629). Description: compounds binding control protein streptavidin – biophysical, small-molecule microarray, 635/667 nm fluorescence, artefact control for SMM compound annotation, primary screen (AID 1147).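 Note: signal reflects streptavidin binding to arrayed compounds as a control protein.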 As to conditions: higher = more signal.
A short description of test [7]: probe aInhba binding on compound microarray – biochemical, small-molecule microarray, 635/667 nm fluorescence, primary screen (AID 1148).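 Note: score merges 667nm spot fluorescence with signal-to-noise for antibody binding to printed compounds.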 The note with it: higher = more signal.
In test [8] the target is Torsin-1A (Homo sapiens) (UniProt O14656). Description: TOR1A wild-type binding on microarray – cell lysate, small-molecule microarray, lysate, 635/667 nm, primary screen (AID 1149). The note with it: COS7 hTOR1A-WT lysate, 635 nm fluorescence, higher = more signal.
Test [9] shares this target. Kind of test: torsin A mutant lysate binding on microarrays – cell lysate, small-molecule microarray, COS7 lysate, 635/667 nm fluorescence, primary screen (AID 1150).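 Note: score pools 667 nm emission and signal to noise measuring lysate protein binding.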 As to conditions: COS7 hTOR1A mutant lysate, 635 nm fluorescence, higher = more signal.
Test [10] relates to Sonic hedgehog protein (Shh). Kind of test: Sonic hedgehog microarray binding compounds – biochemical, small-molecule microarray, 635/667 nm fluorescence, primary screen (AID 1151).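 Note: Shh protein binding to compounds spotted on small-molecule microarray slides; score combines spot fluorescence intensity with signal-to-noise across triplicate slides.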 As to conditions: 635 nm fluorescence, higher = more signal.

Sequence of Torsin-1A (Homo sapiens) (O14656 whole entry, looked up): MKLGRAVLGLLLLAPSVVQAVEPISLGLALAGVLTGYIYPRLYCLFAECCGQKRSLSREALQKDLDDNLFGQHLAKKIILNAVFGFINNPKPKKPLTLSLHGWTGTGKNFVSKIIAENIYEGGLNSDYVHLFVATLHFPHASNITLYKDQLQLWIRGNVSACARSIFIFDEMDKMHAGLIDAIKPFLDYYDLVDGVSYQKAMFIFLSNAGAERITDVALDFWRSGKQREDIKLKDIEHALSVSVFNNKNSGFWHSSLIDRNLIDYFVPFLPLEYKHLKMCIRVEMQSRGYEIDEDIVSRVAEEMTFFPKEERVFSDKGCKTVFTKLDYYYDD
Sequence of Streptavidin (Streptomyces avidinii) (P22629 whole entry, looked up): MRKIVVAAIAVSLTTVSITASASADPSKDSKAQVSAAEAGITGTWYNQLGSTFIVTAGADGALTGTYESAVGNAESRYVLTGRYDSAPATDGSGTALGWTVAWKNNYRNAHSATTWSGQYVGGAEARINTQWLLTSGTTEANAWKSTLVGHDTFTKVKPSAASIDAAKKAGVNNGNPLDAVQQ

Consider `O=C(NCCN1CCOCC1)[C@@H]1c2ccccc2C(=O)N(Cc2ccccc2)[C@H]1c1ccc(CO)cc1`, for which the composite z-score in [1] was -0.817; in test [6] it was 1.49; in test [7], -0.0719; in the test with Torsin-1A (Homo sapiens) [8] it was -1.46; in the test with Torsin-1A (Homo sapiens) [9], -0.21; in test [10], -1.67. Besides, the z-score is -1.62 (inactive) in [2], -0.996 (inactive) in test [3], 0.145 (inactive) in [4] and -0.674 (inactive) in test [5].
Turning to `C[C@]1(C(=O)NCCN2CCOCC2)c2ccccc2C(=O)N(Cc2cc(F)cc(C(F)(F)F)c2)[C@H]1c1ccc(CO)cc1`, the composite z-score is -0.187 in [1]; 0.0519 in [6]; 0.027 in [7]; 1.82 with Torsin-1A (Homo sapiens) [8]; 1.84 with Torsin-1A (Homo sapiens) [9]; 1.86 in [10]. For the same compound, the z-score in test [2] was -1.39 (inactive); in test [3], -1.32 (inactive); in test [4] it was -0.385 (inactive); in test [5] it was -0.909 (inactive).
`CN1C=C(C(=O)OCCS(C)(=O)=O)C(C(=O)OCCS(C)(=O)=O)=CC(c2ccc(CO)cc2)=CC1c1cccs1` (stereo not given): the composite z-score in test [1] was 0.0466; in test [6], 1.42; in test [7], 0.0659; with Torsin-1A (Homo sapiens) [8] it was 0.579; in the test with Torsin-1A (Homo sapiens) [9], 0.713; in test [10], 0.929. In addition, the z-score in test [2] was -1.3 (inactive); in [3] it was 0.637 (inactive); in [4], 2.34 (inactive); in test [5], -1.45 (inactive).
With `CC(C)[Si]1(C(C)C)OCc2cc(-c3ccc(-c4ccc(Cl)c(Cl)c4)o3)nc(CCc3ccccc3)c21`, the composite z-score in test [1] is 0.0947; in test [6], -0.884; in test [7], -0.179; with Torsin-1A (Homo sapiens) [8], -0.696; with Torsin-1A (Homo sapiens) [9] it was -0.436; in test [10] it was 0.3. Besides, the z-score was -1.53 (inactive) in test [2], -0.612 (inactive) in test [3], -0.0247 (inactive) in test [4] and 1.6 (inactive) in test [5].
Regarding `COCCOC(=O)N1C(=O)[C@@]2(c3cc(C#CCC(C(=O)OC)C(=O)OC)ccc31)[C@H](C(=O)NC[C@H](O)c1ccccc1)[C@H]1C(=O)O[C@H](c3ccccc3)[C@H](c3ccccc3)N1[C@@H]2c1ccc(OCCO)cc1`, the composite z-score is -0.157 in [1]; 0.688 in test [6]; -0.0804 in test [7]; -0.012 with Torsin-1A (Homo sapiens) [8]; 0.367 in the test with Torsin-1A (Homo sapiens) [9]; 1.69 in test [10]. Moreover, the z-score in test [2] was -1.01 (inactive); in test [3], 0.366 (inactive); in test [4], 0.895 (inactive); in [5], -0.102 (inactive).
For `CC=CC(O)C1C=CC2C(=O)NC(=O)C2N1Nc1ccccn1` (stereo not given), the composite z-score was -0.11 in test [1]; 0.149 in [6]; -0.0645 in test [7]; 0.599 in the test with Torsin-1A (Homo sapiens) [8]; -0.164 with Torsin-1A (Homo sapiens) [9]; 0.77 in [10]. In addition, the z-score in test [2] was 1.11 (inactive); in test [3], -0.587 (inactive); in test [4], -0.329 (inactive); in [5], 0.701 (inactive).
For the compound `CCCCCN1CC=CC23O[C@@H]4C=CCOC(=O)[C@@H]4[C@H]2C(=O)N(CCO)[C@@H]3C1=O` (stereo not given in full), the composite z-score in test [1] is -0.395; in test [6] it was -0.958; in test [7] it was -0.205; in the test with Torsin-1A (Homo sapiens) [8], 1.17; with Torsin-1A (Homo sapiens) [9], 1.78; in test [10] it was -0.456. The z-score in [2] was -0.143 (inactive); in test [3] it was 1.13 (inactive); in test [4], -0.0818 (inactive); in test [5], -0.585 (inactive).
`C=CCOC(=O)[C@H]1[C@@H]2C(=O)O[C@@H](c3ccccc3)[C@@H](c3ccccc3)N2[C@@H](c2ccc(OCCOC(=O)[C@H]3C[C@H]4C(=O)N[C@@H](CCCCNC(C)=O)C(=O)N4[C@H]3c3cccc(OCCO)c3)cc2)[C@]12C(=O)Nc1ccc(I)cc12`: the composite z-score in test [1] is 1.28; in test [6] it was 0.0123; in test [7] it was -0.431; with Torsin-1A (Homo sapiens) [8], 0.96; with Torsin-1A (Homo sapiens) [9] it was 0.763; in [10] it was 2.46. Besides, the z-score was -2.16 (inactive) in [2], 0.437 (inactive) in [3], 0.557 (inactive) in test [4] and 0.133 (inactive) in test [5].
For `COCC1=C2[C@@H](CCc3ccccc3)OB(O)C[C@@H]2[C@@H]2C(=O)N(C)C(=O)[C@@H]2C1`, the composite z-score in [1] was -0.16; in [6] it was 0.0675; in test [7], -0.113; with Torsin-1A (Homo sapiens) [8], 0.607; with Torsin-1A (Homo sapiens) [9], -0.0933; in test [10], 0.588. In addition, the z-score in test [2] was 0.0876 (inactive); in test [3], 0.0987 (inactive); in test [4] it was -0.871 (inactive); in test [5], 1.08 (inactive).
Turning to `CCOC(=O)C[C@H]1[C@H](OC(=O)c2ccc(-c3ccccc3)cc2)[C@@H](NC(=O)CC(C)C)c2cc(OCCCO)ccc2N1C(=O)c1ccccc1`, the composite z-score in test [1] was 0.121; in [6] it was 0.216; in [7], -0.0963; with Torsin-1A (Homo sapiens) [8], -0.477; in the test with Torsin-1A (Homo sapiens) [9] it was 0.289; in test [10] it was 1.03. The z-score was -0.092 (inactive) in test [2], 0.0804 (inactive) in [3], 0.469 (inactive) in test [4] and -0.375 (inactive) in test [5].
Take `COCCOC(=O)N1C(=O)[C@@]2(c3cc(C#CCCO)ccc31)[C@H](C(N)=O)[C@H]1C(=O)O[C@H](c3ccccc3)[C@H](c3ccccc3)N1[C@@H]2c1ccc(OCCO)cc1`: the composite z-score in test [1] was determined as 0.622; in test [6], 0.438; in [7] it was 0.0391; with Torsin-1A (Homo sapiens) [8] it was 1.47; in the test with Torsin-1A (Homo sapiens) [9], 0.684; in test [10], 1.36. Further, the z-score in [2] was -0.869 (inactive); in test [3], -0.402 (inactive); in test [4] it was -0.141 (inactive); in test [5] it was -0.087 (inactive).
`CCC(CC)C(O)C1C=CC2C(=O)N(c3ccccc3)C(=O)C2N1Nc1ccc([N+](=O)[O-])cc1` (stereo not given): the composite z-score in [1] was 0.205; in test [6] it was 0.754; in [7], 0.124; with Torsin-1A (Homo sapiens) [8], 0.273; in the test with Torsin-1A (Homo sapiens) [9], 0.427; in test [10], 0.179. Also, the z-score in [2] was 0.0373 (inactive); in test [3], -0.639 (inactive); in test [4] it was -0.62 (inactive); in test [5] it was -0.68 (inactive).
